High-throughput results: PubChem, Broad Institute
Rows were chosen to be rich in hits. Some 2.2% of all compounds tested hit in one or more screens of this group.
EWS-Fli inh: EWS/Fli-driven NR0B1 reporter inhibitors, primary screen, A673 cells, NR0B1 luciferase, luminescence, MLPCN library | viability-normalised | inhibition, % at 12.6 µM | 0.67% of 350,000 active;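 active means mean inhibition of at least 50% after viability correction, with every replicate also passing that limit; inconclusive means mean reaches 50% but only one of two replicates passes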;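 further: firefly luciferase signal divided by Alamar Blue viability fluorescence both relative to DMSO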
LGR2 antag: inhibitors of bursicon-induced LGR2 CRE-luciferase signal, primary screen, cell-based, HEK293, CRE-luciferase reporter, bursicon stimulation; Drosophila bursicon receptor LGR2 (rickets); bursicon-stimulated, 4 h; inhibition, % at 9.99 µM; 0.35% of 380,000 active;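 active means drop in luminescence signal, shown as inhibition above about 50% in the replicate tests, limit read from the data, passing the limit was not always enough; inconclusive means probably only some replicates passing the limit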;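 further: agonist challenge used bursicon conditioned medium at about half maximal strength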
Shn3 3UTR inh: reduction of Shn3 3'UTR firefly luciferase signal, primary screen, Schnurri-3 inhibitor project, cell-based, Clone20 osteoblasts, set 2; Clone20 osteoblast Shn3 3'UTR firefly luciferase, 24 h; inhibition, % at 12.5 µM; 0.52% of 360,000 active; AID 588674, 2011;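 active means mean inhibition of at least 75% with every replicate also reaching 75%; inconclusive means mean inhibition at least 75% but some replicate below; inactive means mean inhibition below 75%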;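 further: 0% = median of neutral control wells and 100% = pilot-screen positive control compound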
TRPM1 prom inh: inhibitors of MITF-dependent TRPM1 promoter reporter, primary screen, cell-based, SK-MEL-5, single point, luciferase. SK-MEL-5 TRPM1 promoter luciferase, 24 h. inhibition, % at 12.5 µM. 0.83% of 330,000 active;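 active means mean inhibition across replicates of 60% or more, whatever share of single replicates reaches that level; inconclusive means some that reach 60%, reason not given; inactive means mean inhibition across replicates below 60%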
EBV LMP1 NFkB: EBV LMP1-driven NF-kappaB luciferase reporter inhibitors, primary screen, cell-based, luminescence, single point; inhibition, % at 12.5 µM; LMP1-induced NF-kappaB luciferase reporter cells; 0.69% of 350,000 active; in the data active means inhibition above about 41%; inconclusive means no clear call, values can overlap the other calls;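 further: 0% = neutral control wells and 100% = reference inhibitor control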
PAX8 reporter: inhibitors of PAX8-driven TPO luciferase reporter, primary screen, RMG-I cells, single concentration; SteadyGlo, 24 h; inhibition, % at 12.6 µM; 1.2% of 360,000 active;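 active means mean replicate inhibition at least 60% with every replicate also reaching 60%; inconclusive means only one of the two criteria is met; inactive means mean below 60% and not all replicates reaching 60%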;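 further: luciferase light reporting Pax8 driven TPO promoter activity; plate controls were median of neutral control wells for no effect and mitoxantrone controls for full effect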
DNA binding: DNA binders by acridine orange displacement, dose response, counter-screen for EWS/Fli inhibitor project, biochemical, fluorescence polarization, cherry-pick | shares compounds with EWS-Fli inh | salmon sperm DNA acridine orange fluorescence polarization | AC35, µM (top dose mostly 68 µM), for inactives: at the highest dose activity change, negative = DNA binding | 2% of 640 active;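 active means fitted curve reaches a 35% signal fall AC35 below twice the sample's top valid tested dose, actives reach about 48 µM in these data; inactive means the rest, including activity in the rising direction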;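 further: lower polarization ratio signals compound binding to DNA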
* = called active by the depositor.

How did C=CC[n+]1c(-c2ccc(C)cc2)csc1Nc1ccc(NC(C)=O)cc1 do in these assays?
EWS-Fli inh: 62*; LGR2 antag: -39; Shn3 3UTR inh: 80; TRPM1 prom inh: 81*; EBV LMP1 NFkB: 39; PAX8 reporter: 8; DNA binding: -6%

What do the screens show for `C/C(=N\N(c1ccccc1)c1ccccc1)c1ccco1`?
EWS-Fli inh: 58*; LGR2 antag: 14; Shn3 3UTR inh: -2; TRPM1 prom inh: -12; EBV LMP1 NFkB: -10; PAX8 reporter: 6; DNA binding: 0%

What do the screens show for `CCCNC(=O)C[C@H]1CC[C@H]2[C@H](COc3ccc(NS(=O)(=O)CC)cc3C(=O)N2C)O1`?
EWS-Fli inh: 3; LGR2 antag: 0; PAX8 reporter: 10

What do the screens show for `C[C@@H]1CN([C@@H](C)CO)C(=O)c2cc(-c3ccc(F)cc3)cnc2O[C@H]1CN(C)C(=O)Nc1ccc(F)cc1`?
EWS-Fli inh: 8; LGR2 antag: -8

What do the screens show for `COc1ccccc1NC(=O)CNC(c1ccccc1)c1ccccc1`?
EWS-Fli inh: 3; LGR2 antag: -1; Shn3 3UTR inh: 9; TRPM1 prom inh: -5; EBV LMP1 NFkB: -8; PAX8 reporter: -6

What do the screens show for `CN(C)Cc1c(O)ccc2c1O/C(=C\C=C\c1ccccc1)C2=O`?
EWS-Fli inh: 75*; LGR2 antag: -40; Shn3 3UTR inh: 45; TRPM1 prom inh: 93*; EBV LMP1 NFkB: -98; PAX8 reporter: 77*; DNA binding: -39%

Results for COc1ccccc1/C=C1\SC(=S)N(CCC(=O)Nc2cc(C)on2)C1=O ?
EWS-Fli inh: 52*; LGR2 antag: 19; Shn3 3UTR inh: 15; TRPM1 prom inh: 4; EBV LMP1 NFkB: -1; PAX8 reporter: -11; DNA binding: 4%

What do the screens show for `COc1ccc(C(C)(O)c2nc(-c3cccc(F)c3)cs2)cc1` (configuration not stated)?
EWS-Fli inh: 53*; LGR2 antag: 2; Shn3 3UTR inh: -5; PAX8 reporter: 18; DNA binding: 2%

Results for C[C@@H]1CN([C@H](C)CO)C(=O)c2cc(C#CCN(C)C)cnc2O[C@H]1CN(C)Cc1ccc(-c2ccccc2)cc1 ?
EWS-Fli inh: 54*; LGR2 antag: -1; DNA binding: -17%

How did COc1ccc(C(=O)/C=C2\Sc3ccccc3N2C)cc1 do in these assays?
EWS-Fli inh: -86; LGR2 antag: -22; Shn3 3UTR inh: -87; TRPM1 prom inh: -9; EBV LMP1 NFkB: -69; PAX8 reporter: -70

How did COc1ccc(OC(=O)N2CCOCC2)cc1 do in these assays?
EWS-Fli inh: -21; LGR2 antag: 0; Shn3 3UTR inh: -25; TRPM1 prom inh: -5; EBV LMP1 NFkB: -9; PAX8 reporter: 0

How did COc1cccc(NC(=O)N(C)C[C@@H]2OCc3cn(nn3)CCCC(=O)N([C@H](C)CO)C[C@@H]2C)c1 do in these assays?
EWS-Fli inh: -6; LGR2 antag: -6; PAX8 reporter: -4

How did CO[C@H]1CN(C)C(=O)c2ccc(NC(=O)c3ccc(-c4ccccc4)cc3)cc2OC[C@H](C)NC[C@H]1C do in these assays?
EWS-Fli inh: 83*; LGR2 antag: 8; PAX8 reporter: inconclusive; DNA binding: -14%

How did C[C@@H]1CN([C@@H](C)CO)C(=O)c2cc(N(C)C)ccc2O[C@H]1CN(C)Cc1ccc(C(=O)Nc2ccccc2N)cc1 do in these assays?
EWS-Fli inh: 63*; LGR2 antag: 9; PAX8 reporter: -21; DNA binding: -7%

What do the screens show for `CC(=O)Nc1ccc(OCC(=O)N(CC(C)C)C2CCS(=O)(=O)C2)cc1` (configuration not stated)?
EWS-Fli inh: 68*; Shn3 3UTR inh: -20; TRPM1 prom inh: -2; EBV LMP1 NFkB: 0; PAX8 reporter: 28; DNA binding: 0%

How did COc1cccc(-c2ccc3c(c2)O[C@@H](CN(C)C(=O)C2CC2)[C@@H](C)CN([C@H](C)CO)S3(=O)=O)c1 do in these assays?
EWS-Fli inh: -8; LGR2 antag: -11
